# Bioassay records from PubChem.
# Sampled rows, rich in hits. Any-hit rate of the full collection: about 21%.
# CHX counter = Cycloheximide Counterscreen for Small Molecule Inhibitors of Shiga Toxin; 300,000 compounds, 12% hits; max response, %; cell reporter, cycloheximide protein synthesis inhibition counterscreen; in the data active = max response mostly above about 13%, no sharp cut-off; inactive = mostly below about 14%; also: read at 38.3 µM for the half of the compounds with a filed dose; 0% is about no effect
# Pf growth 96h = Primary qHTS for delayed death inhibitors of the malarial parasite plastid, 96 hour incubation; P. falciparum luciferase reporter growth, 96 h; Potency, µM (series often up to 28.7 µM), inactives show at the highest dose activity change, negative = inhibition, actives largely listed as inhibitors; 320,000 compounds, 6.9% hits; also: potency is read from the fitted curve at half-maximal effect; % is scaled to controls: 0 for no effect and ±100 for the full control effect
#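 Erythrocytes infected with luciferase-expressing P. falciparum were dispensed at 2% hematocrit and 0.05% parasitemia (final), then incubated with compounds 96 hours at 37 C in 5% CO2. Luminescence after detection reagent addition reported growth.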
# Shiga inhibitor = A qHTS for Small Molecule Inhibitors of Shiga Toxin | Vero cells, Shiga toxin protein synthesis inhibition reporter | inhibition, % at 38.7 µM | 290,000 compounds, 9.2% hits | AID 2315, 2010; in the data active = inhibition mostly above about 28%, no sharp cut-off; inactive = mostly below about 43%; also: 0% is about no effect
# HCMV antiviral = qHTS Assay for inhibitors of the human cytomegalovirus (HCMV). HFF cells, HCMV-luciferase reporter, 72 h; hits give low values. activity change, negative = inhibition, % at 57.5 µM. 410,000 compounds, 4.5% hits; in the data active = activity change below about -60%; inconclusive = no clear call, values can overlap the other calls; inactive = above about -39%; also: % is scaled to controls: 0 for no effect and ±100 for the full control effect
#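 Inhibition of viral replication was scored as loss of reporter luminescence in HFFs infected with HCMV-luciferase (MOI 1 PFU/cell) for 72 h; compounds tested at 2 doses, normalized to buffer and Salinomycin controls.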
# Pf growth 48h = Primary qHTS for delayed death inhibitors of the malarial parasite plastid, 48 hour incubation; 310,000 compounds, 5.9% hits; Potency, µM (series often up to 28.7 µM), inactives show top-dose activity change, negative = inhibition, hits mostly inhibitors; AID 504832, 2011; P. falciparum luciferase growth in erythrocytes, 48 h; also: potency is read from the fitted curve at half-maximal effect; % is scaled to controls: 0 for no effect and ±100 for the full control effect
#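 Parasite viability was followed by luminescence of a genomically integrated firefly luciferase. Cultures held 0.1% parasitemia at 2% hematocrit (final), incubated under 5% CO2 at 37 C.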
# HCV inh = qHTS Assay for Inhibitors of Hepatitis C Virus (HCV); 340,000 compounds, 3.4% hits; Potency, µM (doses to about 41.8 µM), for the others: at the top dose activity change, negative = inhibition, most hits filed as inhibitors; AID 651820, 2012; Huh7.5.1 HCVcc-Cre infection, luciferase reporter, 44 h; also: potency is read from the fitted curve at half-maximal effect; % is scaled to controls: 0 for no effect and ±100 for the full control effect
#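 After 44 h co-culture of compound, cells and HCVcc-Cre (~0.5 moi), substrate is added for 15 min at room temperature and luciferase measured over 15 sec. Cells were seeded at 1,000/well and pre-cultured 4 h.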
# * = called active by the depositor; i = inactive; ? = inconclusive; nt = no result shown. Unless noted, calls follow the shape of the dose curve; as a rule, active = well fitted inhibition curve with a large enough effect; inconclusive = small, poorly fitted or top-dose-only effect, or another doubt; inactive = no such curve, though single readings can be large or run the other way.
SMILES,CHX counter,Pf growth 96h,Shiga inhibitor,HCMV antiviral,Pf growth 48h,HCV inh
c1ccc(N=P(N2CCOCC2)(N2CCOCC2)N2CCOCC2)cc1,-2,11%,-7,11,9%,23%
CCC(=O)Nc1ccc(NC(=S)NC(=O)c2cc3ccccc3o2)cc1,1,?,17,-26,-24%,8%
CCCCC[C@H](C)N1C[C@H](COCc2ccccc2)Oc2cc(N3CC[C@@H](O)C3)ccc2S1(=O)=O,nt,nt,nt,-1,nt,nt
Cn1cc(C(=O)O)c(=O)c2cc(S(=O)(=O)N3CCCCC3)ccc21,nt,nt,nt,53,nt,nt
CCOc1ccc(CCNc2nc3ccccc3n3c(C)nnc23)cc1OCC,-3,16%,-3,26,5.2µM*,-19%
C[C@@H](C(=O)Nc1ccc2ccccc2c1)[C@H]1C[C@]1(C)[C@H](N)c1ccccc1,0,nt,0,nt,nt,nt
Cc1ccc(-c2nc3n(n2)Cc2ccccc2-3)cc1,20*,i,14,92,322%,2%
O=C1CCN(Cc2cccnc2)CCN1[C@H](CO)Cc1ccccc1,-1,3%,-3,-15,-2%,-5%
Cc1cc(C(=O)NNC(=O)/C=C/c2ccco2)c(C)o1,nt,28%,nt,-13,?,2%
CC(=O)c1cccc(Nc2nccc3c2cc(-c2cccc(C(F)(F)F)c2)n3C)c1,nt,nt,nt,-31,nt,nt
CCCCCCCCOC(=O)CCn1[nH]c(=O)c2ccccc2c1=O,-4,10µM*,-9,-5,?,20%
Clc1nc(N2CCOCC2)ncc1Br,2,1.9µM*,5,1,2.6µM*,12%
Cc1c(C(=O)OC(C)C)sc(N)c1C(=O)OC(C)C,32*,23%,107*,-29,49%,?
Cc1ccc(-n2ncc3c(NCc4ccco4)ncnc32)c(C)c1,16*,?,15,8,-12%,-2%
CC(C)c1nc(C(=O)N2CCCC(N3CCN(c4cccc(Cl)c4)CC3)C2)cs1 (stereo not drawn),-3,3.7µM*,-15,-3,?,?
Cc1ccc(C(=O)Nc2cccc(C(F)(F)F)c2)cc1Nc1ncnc2nc[nH]c12,-1,13µM*,13,?,13µM*,nt
COc1ccc(NC(=O)CCCn2c(=O)c3sccc3n(Cc3ccc(C)cc3C)c2=O)cc1,-6,8.3µM*,-14,-5,-2%,?
Cc1cccc(C(=O)N2CCCC(N3CCN(c4cccc(Cl)c4)CC3)C2)n1 (stereo not drawn),21*,-4%,15,57,-7%,-20%
c1ccc(Cn2ncc3c(NCc4ccco4)ncnc32)cc1,-2,0%,2,-2,?,6%
COc1ccc(-c2noc3c2-c2nc(-c4c(F)cccc4F)sc2CC3)cc1,-1,29%,-8,9,32%,3.5µM*
CN(Cc1ccc(O)cc1)C1CCCCC1,-6,-13%,10,-10,-4%,-7%
CCOC(=O)C1(C)CCN1C(=O)COc1ccccc1 (stereo not drawn),nt,nt,nt,4,nt,nt
COc1ccc(S(=O)(=O)N2CCN(CCOc3ccc(Br)cc3)CC2)cc1OC,nt,?,nt,0,8.3µM*,?
O=C(Nc1ccc(C(=O)NCc2ccc(F)cc2)cc1)C1=CSCCO1,38*,30%,102*,12,?,-7%
c1ccc(CCNc2ncnc3scc(C4COc5ccccc5O4)c23)cc1 (stereo not drawn),-3,15µM*,-4,-84*,nt,13µM*
SMILES,CHX counter,Pf growth 96h,Shiga inhibitor,HCMV antiviral,Pf growth 48h,HCV inh
O=c1[nH]c2ccccc2n1CCC1CCCCC1,47*,nt,23,71,23%,4%
O=C1NC(c2ccccc2)Nc2c1sc(=S)n2-c1ccccc1 (stereo not drawn),8,-42%,-10,-104*,7%,0%
O=C(c1ccccc1)C1CCCN(Cc2nc(-c3cnccn3)no2)C1 (stereo not drawn),-4,5.2µM*,19,30,-12%,10%
COc1ccc(C(=O)c2cn(Cc3ccc(C)cc3)c3cc4c(cc3c2=O)OCO4)cc1,nt,nt,nt,-65*,nt,nt
CCn1c(CCl)nc2cc(S(=O)(=O)N3CCOCC3)ccc21,nt,nt,nt,20,nt,?
O=C(/C=C/c1cccc(F)c1)NC1CCN(Cc2ccccc2)CC1,-1,-27%,-14,-63*,-10%,-23%
COC(=O)C1=C(c2ccc(F)cc2OCc2ccccc2)C[C@@H]2CC[C@H]1N2C(=O)NCCN1CCOCC1,nt,?,nt,-6,12µM*,9%
